Experimental findings from PubChem BioAssay are described below.

Inconclusive results are not listed. Activity calls are given as the source filed them.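 Rule for the calls, unless noted: active = inhibition above the screen-wide mean plus 3 SD, about 51%; inactive = the rest.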

Assay [1] can be described thus: yeast TOR pathway RPL19A-GFP modulators, primary screen, cell-based, S. cerevisiae, multiplex flow cytometry (AID 1862; in the data active = percent of DMSO control GFP below about 86%;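 note: lower values mimic rapamycin by blocking the RPL19A rise seen in DMSO cells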). Particulars: S. cerevisiae RPL19A-GFP strain, flow cytometry fluorescence, 3 h; at 10 µM; stronger effect = lower value. Background: A flow cytometer gives signals particle by particle.
Assay [2] is described as follows: modulators of MEP2-GFP levels in yeast, primary screen, S. cerevisiae, multiplex flow cytometry (AID 1867;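 active = GFP response, as percent of the DMSO control, above the screen-wide mean plus 3 SD, about 139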;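 note: median GFP channel fluorescence of barcode-gated MEP2-GFP cells measured by flow cytometry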). Particulars: S. cerevisiae MEP2-GFP strain, 3 h, at 10 µM, stronger effect = higher value, 100% means same as DMSO wells.
A short description of assay [3]: modulators of CIT2-GFP expression in yeast, primary screen, S. cerevisiae, GFP fusion, multiplex flow cytometry (AID 1870;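 active = percent response above a set limit, the screen-wide mean plus 3 SD, cut at about 130% in these data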;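 note: barcoded CIT2-GFP strain pooled with four other GFP strains with rapamycin as positive control; median GFP fluorescence per well over plate mean of DMSO wells so 100% = DMSO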). Particulars: 3 h, at 10 µM, stronger effect = higher value.
Assay [4] is described as follows: modulators of LAP4-GFP expression in yeast, primary screen, S. cerevisiae, multiplex flow cytometry (AID 1873;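 active = GFP signal, as percent of the solvent control, above the screen mean plus 3 SD, about 149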). Particulars: 3 h, at 10 µM, stronger effect = higher value.
The nature of assay [5]: modulators of AGP1-GFP expression in yeast TOR pathway, primary screen, cell-based, multiplex flow cytometry, S. cerevisiae (AID 1887;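 active = GFP signal above the screen-wide mean plus 3 SD, that is over about 124.5% of the solvent control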;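 note: AGP1-GFP fusion strain of S. cerevisiae within a five-strain barcoded multiplex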). Particulars: 3 h, at 10 µM, stronger effect = higher value.
Assay [6] in a line: inhibitors of CD8+ T cell-vesicle binding, pilot screen, LFA-1/ICAM-1 modulator project, MLPCN validation set, flow cytometry (AID 2523;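 active = response below a set limit, under 55% cells CD8-positive and vesicle-bound, and CD8 cells' 90th-percentile brightness under 279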;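 for vesicle binding response: mean PE anti-B7-1 fluorescence of CD8+ cells relative to row control; 100% = QL9-loaded vesicles with DMSO vehicle in the same plate row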). Particulars: 2C mouse CD8+ T cells, at 7 µM, stronger effect = lower value; double positive events: measured here: CD8+/vesicle+ event percentage.
The target in assay [7] is Integrin beta-1 (Homo sapiens) + Integrin alpha-4 (Homo sapiens) (UniProt P13612+P05556). In words: inhibition of HUTS-21 binding to VLA-4, pilot screen, VLA-4 allosteric modulator project, U937 cells, HUTS-21 mAb, flow cytometry, validation set (AID 2674;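 active = inhibition above 50%, about 3 SD of the validation set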;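 note: antibody binding induced by the VLA-4 ligand LDV present at three times its Kd; 0% = LDV ligand with antibody and no compound and 100% = antibody without LDV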). Particulars: HUTS-21 LIBS mAb binding, at 6.7 µM, stronger effect = higher value, binding induced by LDV ligand.
Integrin beta-1 (Homo sapiens) + Integrin alpha-4 (Homo sapiens), sequence (P05556 whole entry, looked up): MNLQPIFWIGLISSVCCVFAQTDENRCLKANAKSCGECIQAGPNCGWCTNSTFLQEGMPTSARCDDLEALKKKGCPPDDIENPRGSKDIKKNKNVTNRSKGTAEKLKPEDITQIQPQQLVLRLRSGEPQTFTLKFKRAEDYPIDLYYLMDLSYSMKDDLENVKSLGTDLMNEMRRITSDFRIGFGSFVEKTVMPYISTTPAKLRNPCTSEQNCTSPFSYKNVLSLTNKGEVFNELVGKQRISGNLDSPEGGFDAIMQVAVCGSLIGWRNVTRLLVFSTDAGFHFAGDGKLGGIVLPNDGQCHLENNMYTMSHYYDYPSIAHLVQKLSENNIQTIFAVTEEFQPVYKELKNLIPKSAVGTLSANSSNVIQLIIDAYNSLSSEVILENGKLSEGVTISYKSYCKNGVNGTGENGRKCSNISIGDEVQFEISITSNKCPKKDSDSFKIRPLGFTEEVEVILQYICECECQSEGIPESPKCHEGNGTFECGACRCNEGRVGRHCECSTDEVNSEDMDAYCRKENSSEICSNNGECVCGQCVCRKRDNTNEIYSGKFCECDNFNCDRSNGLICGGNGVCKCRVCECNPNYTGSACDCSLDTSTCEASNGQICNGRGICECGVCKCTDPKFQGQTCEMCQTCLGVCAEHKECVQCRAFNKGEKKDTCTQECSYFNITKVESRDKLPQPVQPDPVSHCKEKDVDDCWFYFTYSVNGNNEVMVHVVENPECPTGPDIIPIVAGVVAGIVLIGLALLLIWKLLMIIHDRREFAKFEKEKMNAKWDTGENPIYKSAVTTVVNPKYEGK
Integrin beta-1 (Homo sapiens) + Integrin alpha-4 (Homo sapiens), sequence (P13612 whole entry, looked up): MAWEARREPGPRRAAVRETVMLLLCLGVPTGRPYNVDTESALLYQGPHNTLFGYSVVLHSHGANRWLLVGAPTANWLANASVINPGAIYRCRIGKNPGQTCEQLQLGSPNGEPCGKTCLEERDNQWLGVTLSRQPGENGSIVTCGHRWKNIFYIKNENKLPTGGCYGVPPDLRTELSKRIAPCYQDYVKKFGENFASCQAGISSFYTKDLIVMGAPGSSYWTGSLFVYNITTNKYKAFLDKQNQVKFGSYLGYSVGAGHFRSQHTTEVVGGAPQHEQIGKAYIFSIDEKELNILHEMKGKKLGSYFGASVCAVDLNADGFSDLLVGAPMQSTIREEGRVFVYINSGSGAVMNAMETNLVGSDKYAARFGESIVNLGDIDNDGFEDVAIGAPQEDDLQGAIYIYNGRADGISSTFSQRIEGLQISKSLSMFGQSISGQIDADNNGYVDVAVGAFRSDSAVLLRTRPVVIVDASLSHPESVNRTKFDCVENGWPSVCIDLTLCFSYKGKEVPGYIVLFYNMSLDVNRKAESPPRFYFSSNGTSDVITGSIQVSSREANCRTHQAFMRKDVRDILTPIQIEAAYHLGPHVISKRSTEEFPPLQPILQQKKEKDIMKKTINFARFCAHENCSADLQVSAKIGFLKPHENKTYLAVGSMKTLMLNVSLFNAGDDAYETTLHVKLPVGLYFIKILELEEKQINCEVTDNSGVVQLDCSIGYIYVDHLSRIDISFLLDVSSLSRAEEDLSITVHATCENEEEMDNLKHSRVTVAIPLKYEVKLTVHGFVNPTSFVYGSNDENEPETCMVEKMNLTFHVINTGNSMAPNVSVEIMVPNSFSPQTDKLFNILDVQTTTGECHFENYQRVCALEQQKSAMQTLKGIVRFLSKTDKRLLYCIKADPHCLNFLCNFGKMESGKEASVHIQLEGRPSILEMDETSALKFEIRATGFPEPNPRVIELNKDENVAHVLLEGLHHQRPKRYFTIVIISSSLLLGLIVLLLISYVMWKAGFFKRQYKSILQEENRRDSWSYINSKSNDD
The nature of assay [8]: superoxide lowering in aged yeast cells, pilot screen, validation compound set (AID 2706;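 active = superoxide response below 65% of plate, a cut near 3 SD across the whole screen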;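 note: yeast exposed to compound for one week at 30 degrees C before staining; 100% = mean of all compound wells on the same plate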). Particulars: S. cerevisiae aging, superoxide DHE fluorescence; at 10 µM; stronger effect = lower value.
Assay [9] concerns the target Beta-adrenergic receptor kinase 1 (Homo sapiens) (UniProt P25098). The experiment in a line: GRK2 binders displacing RNA aptamer, biochemical, validation, human GRK2, bead flow cytometry (AID 488806;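 active = aptamer binding inhibition above 30%, about 3 SD of noise from non-fluorescent compounds; inactive = inhibition at or below 30%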). Particulars: bead-bound GRK2, FAM-aptamer displacement, at 10 µM, stronger effect = higher value.
The target in assay [10] is Beta-2 adrenergic receptor (Homo sapiens) (UniProt P07550). In words: beta2AR agonists driving receptor internalization, pilot screen, cell-based, FAP fluorogen, flow cytometry, validation set (AID 504459;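 active = percent response above 42, roughly 3 SD of non-fluorescent test compounds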;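 note: agonist-driven loss of surface beta2AR via internalization measured by FAP dye flow cytometry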). Particulars: Am2.2-beta2AR cells, FAP surface receptor flow cytometry; at 10 µM; stronger effect = higher value.
Beta-2 adrenergic receptor (Homo sapiens), sequence (P07550 whole entry, looked up): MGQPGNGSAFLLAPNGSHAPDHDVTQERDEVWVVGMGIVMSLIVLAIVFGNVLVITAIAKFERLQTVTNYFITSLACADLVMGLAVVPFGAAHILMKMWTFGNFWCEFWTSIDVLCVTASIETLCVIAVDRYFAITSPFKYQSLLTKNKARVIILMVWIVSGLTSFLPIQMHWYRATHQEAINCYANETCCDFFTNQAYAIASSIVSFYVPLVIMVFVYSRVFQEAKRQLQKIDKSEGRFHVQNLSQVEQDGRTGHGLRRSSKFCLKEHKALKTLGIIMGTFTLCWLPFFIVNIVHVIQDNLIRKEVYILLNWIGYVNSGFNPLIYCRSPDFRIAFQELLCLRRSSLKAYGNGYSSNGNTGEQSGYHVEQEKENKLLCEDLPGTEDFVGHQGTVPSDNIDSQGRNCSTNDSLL
Assay [11] addresses AP-2 complex subunit beta (Homo sapiens) (UniProt P63010). In words: inhibitors of arrestin peptide binding to AP2, pilot screen, biochemical, validation set, GST-AP2 beads, flow cytometry (AID 504541;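 active = inhibition above 54%, about 3 SD of non-fluorescent compounds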;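 note: AP2 carries R879A mutation and is captured from E. coli lysate; bead-bound FITC arrestin peptide fluorescence measuring arrestin peptide binding to AP2; 0% = DMSO wells and 100% = excess unlabeled arrestin peptide control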). Particulars: FITC arrestin peptide, at 10 µM, stronger effect = higher value, AP2 beta2 appendage fragment, R879A mutant.
Assay [12] can be described thus: yeast V-ATPase proton transport modulators, S. cerevisiae, pHLuorin, HTS validation (AID 504600; in the data active = response above about 15%;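 note: plate controls were DMSO for no effect and reference compound for full effect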). Particulars: S. cerevisiae pHLuorin cytosolic pH, at 10 µM, stronger effect = higher value.
For assay [13], the system named is anti-desmoglein-3 scFv antibody binding to human DSG3. In words: inhibitors of anti-DSG3 scFv binding to DSG3, pilot screen, biochemical, validation compound set, bead-based, flow cytometry (AID 588368;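 active = binding below the plate cutoff, the plate median minus 3 SD, with a reading above zero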;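 note: signal is the median channel fluorescence of bead-bound GFP antibody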). Particulars: Protein G beads, DSG3-Fc, scFv-GFP binding, at 10 µM, stronger effect = lower value.
Assay [14] is described as follows: inhibitors of fungal efflux pumps CDR1, CDR2, MDR1, pilot screen, validation compound set, multiplex, phenotypic (AID 588506;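 active = efflux inhibition above 0.42, the validation set average plus 4 SD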;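 note: Nile Red retained in cells so higher fluorescence means more efflux inhibition; 0 = negative control wells and 1 = enniatin B 25 µM full block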). Particulars: S. cerevisiae pump-expressing triplex, Nile Red efflux flow cytometry; at 10 µM; stronger effect = higher value; the pumps come from Candida albicans.
For assay [15], the target named is ATP-binding cassette sub-family B member 6 (Homo sapiens) (UniProt Q9NP58). In words: ABCB6 transporter inhibitors, pilot screen, K562-ABCB6 cells, flow cytometry, validation set (AID 588550).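 Note: 0% = DMSO wells and 100% = benzethonium chloride 70 µM positive control.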 Particulars: K562-ABCB6 porphyrin accumulation, 1 h, at 10 µM, stronger effect = higher value.
ATP-binding cassette sub-family B member 6 (Homo sapiens), sequence (Q9NP58 whole entry, looked up): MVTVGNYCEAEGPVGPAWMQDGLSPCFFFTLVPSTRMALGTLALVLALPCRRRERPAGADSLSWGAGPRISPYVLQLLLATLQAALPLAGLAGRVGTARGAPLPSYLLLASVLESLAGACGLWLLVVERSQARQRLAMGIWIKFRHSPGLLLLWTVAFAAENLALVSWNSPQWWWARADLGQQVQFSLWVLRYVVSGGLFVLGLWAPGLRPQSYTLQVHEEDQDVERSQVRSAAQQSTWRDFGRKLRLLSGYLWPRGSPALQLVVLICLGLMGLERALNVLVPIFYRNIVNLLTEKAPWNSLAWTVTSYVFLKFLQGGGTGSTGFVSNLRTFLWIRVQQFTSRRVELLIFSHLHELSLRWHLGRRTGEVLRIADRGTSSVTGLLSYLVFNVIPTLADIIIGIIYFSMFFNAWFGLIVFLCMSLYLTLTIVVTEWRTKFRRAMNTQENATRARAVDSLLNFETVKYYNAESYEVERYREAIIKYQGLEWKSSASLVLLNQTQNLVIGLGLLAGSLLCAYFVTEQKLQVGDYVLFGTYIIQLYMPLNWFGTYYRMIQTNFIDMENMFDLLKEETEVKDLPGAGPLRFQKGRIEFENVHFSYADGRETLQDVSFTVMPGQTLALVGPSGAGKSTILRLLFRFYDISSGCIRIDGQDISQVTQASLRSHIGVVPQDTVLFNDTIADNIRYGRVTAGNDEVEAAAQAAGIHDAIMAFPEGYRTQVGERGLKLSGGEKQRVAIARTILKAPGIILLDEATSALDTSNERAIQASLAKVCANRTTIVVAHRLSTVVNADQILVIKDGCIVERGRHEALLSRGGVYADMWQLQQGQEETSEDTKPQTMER
Assay [16] in a line: promoters of myeloid differentiation in arrested cells, primary screen, cell-based, GFP/MAC1 double positive, flow cytometry, validation set (AID 588685;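 active = differentiation response of at least 50%, scaled between solvent and reference control, from cells with both markers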;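 note: compound exposure lasts four days before antibody staining and flow analysis; 0% = DMSO wells and 100% = 5 µM fulvestrant positive control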). Particulars: ER-HoxA9 marrow cells, stronger effect = higher value, normalized: vehicle 0, fulvestrant 100.

Beta-adrenergic receptor kinase 1 (Homo sapiens), sequence (P25098 whole entry, looked up): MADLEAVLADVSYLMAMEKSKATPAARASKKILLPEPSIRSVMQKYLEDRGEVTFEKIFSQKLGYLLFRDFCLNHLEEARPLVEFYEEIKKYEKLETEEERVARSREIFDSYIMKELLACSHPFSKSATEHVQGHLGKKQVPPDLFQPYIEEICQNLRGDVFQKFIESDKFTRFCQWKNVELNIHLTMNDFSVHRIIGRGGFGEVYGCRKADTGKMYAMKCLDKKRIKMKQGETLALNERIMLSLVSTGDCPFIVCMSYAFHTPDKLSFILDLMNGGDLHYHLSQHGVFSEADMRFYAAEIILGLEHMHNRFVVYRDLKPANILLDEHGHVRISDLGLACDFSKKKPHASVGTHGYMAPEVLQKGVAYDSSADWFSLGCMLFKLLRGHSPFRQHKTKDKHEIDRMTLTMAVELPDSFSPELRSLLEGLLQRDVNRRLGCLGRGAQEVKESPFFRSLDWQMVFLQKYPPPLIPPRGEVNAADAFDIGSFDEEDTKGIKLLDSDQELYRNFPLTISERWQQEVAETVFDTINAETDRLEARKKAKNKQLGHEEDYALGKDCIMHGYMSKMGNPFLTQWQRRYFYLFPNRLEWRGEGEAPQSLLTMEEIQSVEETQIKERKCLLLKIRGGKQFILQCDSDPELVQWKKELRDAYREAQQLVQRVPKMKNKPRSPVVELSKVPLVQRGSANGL
AP-2 complex subunit beta (Homo sapiens), sequence (P63010 whole entry, looked up, the tested form may be a part, one chain of several): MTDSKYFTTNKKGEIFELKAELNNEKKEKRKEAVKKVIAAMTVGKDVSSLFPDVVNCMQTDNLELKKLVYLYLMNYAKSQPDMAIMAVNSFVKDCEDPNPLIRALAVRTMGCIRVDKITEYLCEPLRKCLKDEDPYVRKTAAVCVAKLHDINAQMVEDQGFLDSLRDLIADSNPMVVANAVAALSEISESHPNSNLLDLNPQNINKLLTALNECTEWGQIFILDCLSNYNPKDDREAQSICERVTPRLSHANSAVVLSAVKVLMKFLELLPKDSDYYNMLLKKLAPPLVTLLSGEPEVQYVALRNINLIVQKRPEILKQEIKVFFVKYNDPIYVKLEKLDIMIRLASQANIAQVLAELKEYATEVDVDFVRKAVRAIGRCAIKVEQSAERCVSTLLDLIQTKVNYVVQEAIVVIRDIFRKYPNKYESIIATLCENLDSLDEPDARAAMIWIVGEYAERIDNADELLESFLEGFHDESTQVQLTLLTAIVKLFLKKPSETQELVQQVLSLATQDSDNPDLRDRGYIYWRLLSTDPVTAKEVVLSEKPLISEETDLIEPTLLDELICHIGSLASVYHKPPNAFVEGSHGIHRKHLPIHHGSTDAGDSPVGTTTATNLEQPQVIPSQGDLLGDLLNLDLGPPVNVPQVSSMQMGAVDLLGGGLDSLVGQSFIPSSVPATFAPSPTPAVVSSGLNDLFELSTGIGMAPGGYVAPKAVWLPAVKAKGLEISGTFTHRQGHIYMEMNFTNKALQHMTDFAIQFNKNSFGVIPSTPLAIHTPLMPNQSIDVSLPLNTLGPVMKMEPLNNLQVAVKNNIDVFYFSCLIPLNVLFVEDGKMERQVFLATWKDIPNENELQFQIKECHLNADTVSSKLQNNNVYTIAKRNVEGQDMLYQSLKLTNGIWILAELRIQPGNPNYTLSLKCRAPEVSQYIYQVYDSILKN

Take `CC(C)C12CN3CC(C(C)C)(CN(C1)C3c1ccccc1)C2O` (stereo not drawn): the percent of DMSO control GFP in assay [1] is 98.9% (inactive). Besides, the GFP response vs DMSO in [2] and in assay [4] was 101% (inactive) throughout. The percent response of DMSO control in [3] was 101% (inactive). For the same molecule, the GFP response, % of DMSO in assay [5] was 109% (inactive). In assay [6], this molecule displayed a double positive events of 63.9%. The vesicle binding response in [6] is 110% (inactive). For the same molecule, the inhibition (commonly the change of the read-out against control, counted positive when it falls) in assay [7] is 14.2% (inactive); in [11] it was 8.13% (inactive); in [15], 6% (inactive). Besides, the superoxide response (% of plate) in assay [8] is 99.3% (inactive). In addition, the aptamer binding inhibition in [9] is 6% (inactive). The response in assay [10] was -12.3% (inactive); in assay [12] it was -11% (inactive). The binding (% of control) in [13] was 104% (inactive). In [14], the efflux inhibition (fraction of control) is -0.09 (inactive). The differentiation response in assay [16] is -0.06% (inactive).

Turning to `CCCN(CCC)C(=O)C(CCC(=O)O)NC(=O)c1ccccc1` (stereo not drawn), the percent of DMSO control GFP in assay [1] was 98.8% (inactive). Moreover, the GFP response vs DMSO in assay [2] was 109% (inactive); in assay [4], 92% (inactive). The percent response of DMSO control in [3] was 95.4% (inactive). In [5], the GFP response, % of DMSO is 94.5% (inactive). In addition, the double positive events in assay [6] was determined as 59.4%. In assay [6], the vesicle binding response is 977% (inactive). Also, the values for the inhibition in assay [7], in [11] and in assay [15] were 7.85% (inactive), -5.39% (inactive) and -8% (inactive), respectively. Moreover, the superoxide response (% of plate) in [8] was 94.3% (inactive). The aptamer binding inhibition in [9] was 7% (inactive). For the same molecule, the figures for the response in assay [10] and in assay [12] were -4.18% (inactive) and -4.29% (inactive), respectively. Besides, the binding (% of control) in assay [13] was 99.8% (inactive). In addition, the efflux inhibition (fraction of control) in assay [14] was -0.2 (inactive). The differentiation response in assay [16] is 6.11% (inactive).

As for `COc1cc(SC)ccc1C(=O)NC(C)C`, the percent of DMSO control GFP in assay [1] was 102% (inactive). For the same molecule, the GFP response vs DMSO in assay [2] and in assay [4] was 101% (inactive) each time. Also, the percent response of DMSO control in [3] was 99.6% (inactive). In assay [5], the GFP response, % of DMSO was 94.9% (inactive). In [6], this molecule had a double positive events of 58.7%. In assay [6], the vesicle binding response was 171% (inactive). Also, the values for the inhibition in assay [7], in [11] and in assay [15] were -9.98% (inactive), -4.67% (inactive) and 6% (inactive), respectively. Besides, the superoxide response (% of plate) in assay [8] is 97.8% (inactive). Moreover, the aptamer binding inhibition in assay [9] was -1% (inactive). Further, the results for the response in [10] and in assay [12] were -0.58% (inactive) and 1.52% (inactive), respectively. Further, the binding (% of control) in assay [13] is 101% (inactive). Moreover, the efflux inhibition (fraction of control) in [14] is -0.13 (inactive). Moreover, the differentiation response in [16] is -21.6% (inactive).

On to `O=C1c2ccccc2N2C(=O)c3ccccc3C2N1Cc1ccco1` (stereo not drawn), for which the percent of DMSO control GFP in assay [1] is 104% (inactive). In addition, the GFP response vs DMSO in assay [2] was 104% (inactive); in assay [4], 103% (inactive). In assay [3], the percent response of DMSO control was 110% (inactive). The GFP response, % of DMSO in assay [5] was 89.8% (inactive). In [6], this molecule showed a double positive events of 61%. Besides, the vesicle binding response in assay [6] was 140% (inactive). The inhibition in [7] was -2.43% (inactive); in assay [11] it was -5.51% (inactive); in assay [15] it was -8% (inactive). Moreover, the superoxide response (% of plate) in assay [8] is 95.6% (inactive). In addition, the aptamer binding inhibition in assay [9] is 0% (inactive). Further, the response in assay [10] was -16.2% (inactive); in [12] it was -3.39% (inactive). Also, the binding (% of control) in [13] was 99.6% (inactive). For the same molecule, in assay [14], the efflux inhibition (fraction of control) was 0.03 (inactive). The differentiation response in assay [16] is -1.65% (inactive).
